Results on 40 molecules are retold here after PubChem BioAssay (NCI).

The panel holds about 83,000 compounds, 20% with a hit somewhere; the sample as a whole holds those more often.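 Growth was measured after 48 h exposure to one concentration of compound in 96-well plates. Values under 10 count as active.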 Active and inactive are the calls of the source.

For this assay, the system named is MDA-MB-468 breast. The assay is described as follows: NCI-60 one-dose screen, 48 h (100 = growth as untreated, 0 = no growth, -100 = all killed). Particulars: 10 µM unless noted.
As for `Cc1cc(N2CCCCC2)nc(N(CCNc2ccnc3cc(Cl)ccc23)Cc2ccccn2)n1`, the growth was 3.63% (active).

For `CC(=O)c1ccc(Nc2nccc(-c3ccc4ccccc4c3)n2)cc1`, the growth was 76.8% (inactive).

For the molecule `CCOC(=O)n1cc(C2=C(c3cn(C)c4ccccc34)COC2=O)c2ccccc21`, the growth is 29.5% (inactive).

In the case of `Oc1c(I)cc(-c2nc3ccccc3s2)cc1CN(Cc1ccccn1)Cc1ccccn1`, the growth is -11.4% (active).

On to `O=C1/C(=C\c2ccc(F)cc2)CN(C(=O)c2ccccc2)C/C1=C\c1ccc(F)cc1`, for which the growth was 5.47% (active).

On to `O=C(c1c[nH]c(=O)c(-c2ccccc2)c1)c1ccccc1O`, for which the growth was 80.8% (inactive).

For the molecule `Cc1ccc(-c2cc3nc(C(Cl)Cl)nc(-c4ccco4)n3n2)cc1`, the growth is -41.3% (active).

Turning to `Cc1ccc2oc(=O)cc(-c3cc(-c4cc5ccccc5oc4=O)nc(N)c3C#N)c2c1`, the growth was 68.7% (inactive).

`O=C(CC1Sc2ccccc2NC1=O)NNc1cccc(Cl)c1Cl` (stereo not given): the growth was 95.2% (inactive).

With `CCC/C=C/C=C/C(=O)N[C@@H](Cc1cc(F)cc(F)c1)C(=O)N[C@@H]1C(=O)N2CCC[C@H]2C(=O)N2CCCC[C@H]2C(=O)N[C@@H](C)C(=O)N2C[C@H](C)C[C@H]2C(=O)O[C@H]1C`, the growth is -0.457% (active).

As for `Cc1ccsc1C(NC(=O)c1ccccc1)c1cc(Cl)c2cccnc2c1O` (stereo not given), the growth is 4.52% (active).

As to `O=C(CCN1CCCC1)Nc1ccc2c(NCCCCc3ccccc3)c3ccccc3nc2c1`, the growth is -74.7% (active).

Take `Cc1ccc(C2CC(c3nc(-c4ccc(Cl)cc4)oc3C)=NN2C(=O)c2ccncc2)cc1` (stereo not given): the growth is 97.8% (inactive).

For `CCc1nc2cc(F)c(/C=C/C(=O)NO)cc2c(=O)n1CCc1ccccc1`, the growth is 4.28% (active).

In the case of `O=C(/C=C/c1ccco1)c1ccccc1O`, the growth is 60.7% (inactive).

`COc1ccc(-c2nn(-c3cccc(NC(=O)Nc4cccc(C(F)(F)F)c4)c3)cc2-c2ccncc2)cc1Cl`: the growth was 27.5% (inactive).

On to `CC[C@H](Nc1ncnc2nc[nH]c12)c1nc2cccc(CC(=O)c3ccc(C(=O)NO)cc3)c2c(=O)n1-c1ccccc1`, for which the growth was 60.8% (inactive).

On to `CCCC(=O)CC(=O)c1ccccc1`, for which the growth was 97.5% (inactive).

Regarding `CN(C)C(C)(C)CC(C)(C)C`, the growth was 116% (inactive).

As for `COc1cc2c(cc1O)CC[C@@H]1[C@@H]2CC[C@]2(C)[C@@H](NCCN(C)C)CC[C@@H]12`, the growth is -85.1% (active).

As for `CO[C@H]1CC(O[C@@H]2/C(C)=C/C[C@@H]3C[C@@H](C[C@]4(C=C[C@H](C)[C@@H](C5CCCCC5)O4)O3)OC(=O)[C@@H]3C=C(C)[C@@H](O)[C@H]4OC/C(=C\C=C\[C@@H]2C)[C@]43O)O[C@@H](C)C1O[C@H]1C[C@H](OC)[C@@H](O)[C@H](C)O1` (stereo not given in full), the growth was -72.5% (active).

For the molecule `c1ccc2c(c1)Nc1cc3ccccc3cc1N2`, the growth was 40.3% (inactive).

With `Clc1nc(Nc2ccccc2)nc(Nc2ccccc2)n1`, the growth is 57.3% (inactive).

Take `CC/C=C1/C(=O)C=C[C@@H]1C/C=C\CCCC(=O)OC`: the growth is 77.6% (inactive).

For the molecule `COc1ccc(C2=C(Nc3ccc(C(=O)Nc4ccccc4)cc3)C(=O)N(C)C2=O)cc1`, the growth was 88.1% (inactive).

For `CSc1nc2ccc(C)cc2cc1/C=N/O`, the growth is 101% (inactive).

For the molecule `CC(=O)OC[C@]12CC[C@@H](c3cn(Cc4ccc(Cn5cc([C@@H]6CC[C@]7(COC(C)=O)CC[C@]8(C)[C@H](CC[C@@H]9[C@@]%10(C)CC[C@H](OC(C)=O)C(C)(C)[C@@H]%10CC[C@]98C)[C@@H]67)nn5)cc4)nn3)[C@@H]1[C@H]1CC[C@@H]3[C@@]4(C)CC[C@H](OC(C)=O)C(C)(C)[C@@H]4CC[C@@]3(C)[C@]1(C)CC2`, the growth is 102% (inactive).

Regarding `CC1(C)CC(=O)C2=C(C1)OC(C(=O)c1ccccc1)C2c1cccc(Oc2ccccc2)c1` (stereo not given), the growth is 33% (inactive).

For the molecule `Cc1[nH]n(C(N)=S)c(=O)c1N=Nc1ccc(S(=O)(=O)Nc2ccncn2)cc1`, the growth is 86.4% (inactive).

`COC(=O)[C@]12CC[C@@H](C)[C@H](C)[C@@H]1C1=CC[C@@H]3[C@@]4(C)CC(=O)[C@H](OC(=O)c5ccco5)[C@@]5(C)COC(=C45)C[C@@]3(C)[C@]1(C)CC2`: the growth is 8.15% (active).

As to `CSc1nc2nc3c(nc2c(=O)n1C)C(=O)c1ccccc1C3=O`, the growth was -58.4% (active).

`NCCCNc1nc2ccccc2c2c(=O)c3cccc(Cl)c3sc12`: the growth was -80.2% (active).

On to `COc1ccc(C2CC(c3cccc(Nc4nc(Cl)nc5cc(OC)c(OC)cc45)c3)=Nc3c(N)nc(N)nc3N2)cc1` (stereo not given), for which the growth is 92.3% (inactive).

For the molecule `O=S(=O)(c1ccc(NCSc2nc3ccccc3s2)cc1)c1ccc(NCSc2nc3ccccc3s2)cc1`, the growth is 95.8% (inactive).

In the case of `Cc1ncc(C(=O)Nc2ccc(CN3CCN(C)CC3)c(C(F)(F)F)c2)cc1C#Cc1cnc(N)c2ccncc12`, the growth is -36.7% (active).

For the molecule `CN1C(=O)CNC(=O)[C@H](NC(=O)c2nc3ccccc3cc2O)CSSC[C@H]1C(=O)NCCCc1nc2ccccc2cc1O`, the growth is 22.3% (inactive).

Turning to `CC[N+](CC)=c1ccc2nc3c(cc(NCc4ccccc4)c4ccccc43)oc-2c1`, the growth is -88.7% (active).

With `COc1cc(C(=O)/C=C/c2ccc(OCCCCCC[P+](c3ccccc3)(c3ccccc3)c3ccccc3)cc2)cc(OC)c1OC`, the growth was -58.6% (active).

On to `COC(=O)CCCCCN=Cc1c(O)c(O)c(C(C)C)c2cc(C)c(-c3c(C)cc4c(C(C)C)c(O)c(O)c(C=NCCCCCC(=O)OC)c4c3O)c(O)c12`, for which the growth was 26.3% (inactive).

Take `CC(C)=CC/C=C(/C)[C@H]1CC[C@]2(C)[C@@H]1CC[C@@H]1[C@@]3(C)CCC(=O)NC(C)(C)[C@@H]3CC[C@]12C`: the growth was -17.7% [100 µM] (active).
